# Measurements: PubChem BioAssay AID1066 (SRMLSC, 2008)
# About 790 (0.42%) of roughly 190,000 compounds were called active.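 The calls were made as follows: active = inhibition above a set limit, the median over all tested compounds plus 3 SD (cut at about 9.5% in these data); inconclusive = no clear call, values can overlap the other calls; inactive = the rest.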 Shown is part of a subset that was picked to be rich in actives.
# System: HMG-CoA reductase (Enterococcus faecalis, mvaE)
# Assay: inhibitors of E. faecalis class II HMGR, primary screen, biochemical, Enterococcus faecalis (AID 1066);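 also: enzyme runs in reverse so mevalonate oxidation gives rising NADPH absorbance; 0% = complete reaction with DMSO and 100% = background rate lacking mevalonate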
# Settings: purified E. faecalis HMGR, NADPH absorbance 340 nm kinetic; at 10 µM; stronger effect = higher value
row,SMILES,inhibition
1,CCn1c(/C=C/c2ccc([N+](=O)[O-])o2)nc2ccccc2c1=O,-2.94% (inactive)
2,COc1cc(NC(=O)c2ccccc2NS(=O)(=O)c2ccc(Cl)s2)cc(OC)c1,-0.12% (inactive)
3,Cc1nn(CC(=O)Nc2ccc3c(c2)OCO3)c(C)c1[N+](=O)[O-],-8.05% (inactive)
4,Cc1ccc(SCCC(=O)NCc2ccccn2)cc1,1.33% (inactive)
5,Cc1ccc(N2C(=O)C3CC3C2=O)cc1 (stereo unspecified),-5.05% (inactive)
6,CCOC(=O)CNC(=O)N1c2ccccc2Sc2ccccc21,10.8% (active)
7,O=C1Oc2ccccc2C(=O)/C1=C/c1ccccc1O,-4.42% (inactive)
8,CCC(=O)Nc1ccc(Nc2nc(Cl)nc(Nc3ccc(NC(=O)CC)cc3)n2)cc1,-2.77% (inactive)
9,CC(=O)NS(=O)(=O)c1ccc(NC(=O)/C=C/c2ccccc2Cl)cc1,4.83% (inactive)
10,COC(=O)c1c(NC(C)=O)sc(C(=O)Nc2ccccc2OC)c1C,-2.99% (inactive)
11,COc1cccc(Cn2cnc3c([N+](=O)[O-])c(C)c(C)cc32)c1,-3.58% (inactive)
12,CN(Cc1ccccn1)Cc1nc(-c2ccc(Cl)cc2)no1,-4.55% (inactive)
13,O=C(CSC1CC(=O)N(CCc2ccccc2)C1=O)Nc1ccc(Cl)cc1 (stereo unspecified),0.85% (inactive)
14,NS(=O)(=O)c1ccc(N2C(=O)C3C4CC(C(Br)C4Br)C3C2=O)cc1 (stereo unspecified),81.6% (active)
15,Cc1cccc(C(=O)NCCCN2CCCC2=O)c1,-2.71% (inactive)
16,Cc1cc(C)c2nc(-c3cccnc3)cc(C(=O)Nc3ccc(S(=O)(=O)Nc4onc(C)c4C)cc3)c2c1,-2.12% (inactive)
17,CC1(C)OC(=O)C(=CNC(CO)C(=O)O)C(=O)O1 (stereo unspecified),-0.06% (inactive)
18,N/C(=N\OC(=O)COc1ccc([N+](=O)[O-])cc1)c1ccc(Br)cc1,-0.17% (inactive)
19,Cc1noc(/C=C/c2ccco2)c1S(=O)(=O)N1CCC(C(=O)Nc2ccc(Cl)cn2)CC1,0.34% (inactive)
20,O=C(COC(=O)c1ccc(Cl)nc1)NCc1cccs1,-2.01% (inactive)
21,CC(C)(C)C(=O)N1CCC[C@@]1(CO)C(=O)O,-3.2% (inactive)
22,Cc1nn(CCOc2ccc(Br)cc2)c(C)c1[N+](=O)[O-],-5.05% (inactive)
23,COc1ccc(CC2(CO)CCN(Cc3cnn(C)c3)CC2)cc1,1.94% (inactive)
24,NC(N)=NCCCc1cn(CC(=O)N2CCNCC2)nn1,-8.27% (inactive)

row,SMILES,inhibition
1,COC(=O)C1=C(C)N(C)C(=O)NC1c1ccc([N+](=O)[O-])o1 (stereo unspecified),0.43% (inactive)
2,Cc1cc(C(=O)COC(=O)C2CC2)c(C)n1-c1ccc(F)cc1,2.01% (inactive)
3,CCC(=O)/C=C1\Sc2ccccc2N1CC,11.8% (active)
4,COc1cc(/C=C2/C(=O)ON=C2C)ccc1OCc1ccccc1F,-4.22% (inactive)
5,CCOC(=O)C1CCN(S(=O)(=O)c2cc(F)ccc2OC)CC1,-2.34% (inactive)
6,Cc1cc(C)c[n+](-c2nc3ccccc3nc2[N-]S(=O)(=O)c2cccs2)c1,-2.15% (inactive)
7,N#C/C(=C1\CCCN1)c1nc(-c2ccccc2)cs1,-5.6% (inactive)
8,Cc1ccc(S(=O)(=O)N2CCOCC2)cc1C(=O)NCc1ccc(F)cc1,-7.95% (inactive)
9,COc1ccc(-n2c(O)c(C=NCC(c3ccco3)N3CCCC3)c3ccccc3c2=O)cc1OC (stereo unspecified),3.15% (inactive)
10,O=C(CCC(=O)NNc1nc2ccccc2c2nc(-c3ccccc3)nn12)NCCCN1CCCC1=O,11.7% (active)
11,COc1cccc(CC2(CO)CCN(Cc3cnc(-c4cccc(C)c4)nc3)CC2)c1,10.2% (active)
12,Cc1ccc2nc(Nc3ncc4c(n3)CC(C)(C)CC4=O)nc(C)c2c1,-0.8% (inactive)
13,CCOC(=O)CNC(=O)CSc1ccc2nnc(-c3cccnc3)n2n1,-1.15% (inactive)
14,COCCCNCC(=O)Nc1sc(C)c(C)c1C(=O)OC,1.07% (inactive)
15,CCN(C(=O)CSc1nnc2ccccn12)C1CCS(=O)(=O)C1 (stereo unspecified),-6.19% (inactive)
16,CCN(C(=O)COc1cccnc1[N+](=O)[O-])C1CCS(=O)(=O)C1 (stereo unspecified),1.64% (inactive)
17,C[C@@H](O)c1nc2ccccc2n1N,0.29% (inactive)
18,COC(=O)c1c(NC(=O)c2c(Cl)cnn2C)sc(C)c1C,11% (active)
19,CCOC(=O)Cn1nnnc1C,-2.01% (inactive)
20,O=C(CCc1ccccc1)Nc1ccc(NC(=O)C2CCCCC2)nc1,-5.74% (inactive)
21,O=C1c2ccccc2C(=O)N1CCC(c1ccccc1)c1ccco1 (stereo unspecified),-3.81% (inactive)
22,O=C(/C=C/c1ccccc1Cl)Nc1ccc(S(=O)(=O)Nc2ncccn2)cc1,9.55% (active)
23,CC1CCCCC1NC(=O)COC(=O)Cc1ccc(Br)cc1 (stereo unspecified),-8.55% (inactive)
24,COc1ccc(OC)c(-c2csc(NC(=O)C3=NNC(=O)CC3)n2)c1,-3.44% (inactive)

row,SMILES,inhibition
1,CSc1ccccc1NC(=O)CN(C)CC(=O)Nc1cccc(Br)c1,3.22% (inactive)
2,CCOc1cc(-c2cc(-c3ccc(OC)cc3)nc(N)c2C#N)ccc1O,-5.02% (inactive)
3,O=C(c1ccccc1Cl)N(Cc1ccccc1F)N1C(=O)CCCC1=O,-5.67% (inactive)
4,C/C(=N\OCC(=O)Nc1ccc(Br)cc1)c1cccs1,-3.94% (inactive)
5,O=C(Nc1cccc(Cl)c1)Nc1ccccc1NS(=O)(=O)c1cccs1,-2.46% (inactive)
6,CCC(C)(C)NC(=O)CN(Cc1cccs1)C(=O)CNS(=O)(=O)c1ccc(F)cc1,-1.17% (inactive)
7,CC(=O)Nc1ccc(C(=O)CSc2nnc(Cc3ccccc3)o2)cc1,20.1% (active)
8,CCOC(=O)Cc1csc(NC(=O)C(C)(C)C)n1,5.04% (inactive)
9,O=Cc1ccc(Oc2cccc(C(F)(F)F)c2)nc1,-2.83% (inactive)
10,Cc1cccc(-c2ncc(CN3CCC(CO)(CCCc4ccccc4)CC3)cn2)c1,3.07% (inactive)
11,CC(=O)Nc1ccc(NC(=O)C(C)n2c3ccccc3c3nc(=O)cc(C)n32)cc1 (stereo unspecified),3.72% (inactive)
12,CCc1ccc(CN2C(=O)c3ccccc3C2C(=O)NCC2CCCO2)cc1 (stereo unspecified),-2.1% (inactive)
13,O=C(COC(=O)c1cc(=O)[nH]c2ccccc12)Nc1nc(-c2cccc(Br)c2)cs1,-0.22% (inactive)
14,CCOC(=O)c1[nH]cnc1C(=O)Nc1ccccc1C,-0.64% (inactive)
15,O=C(O)/C=C/c1ccc(S(=O)(=O)N2CCCCCC2)cc1,-1.58% (inactive)
16,Cc1cc(C(=O)N/N=C/c2cc([N+](=O)[O-])cc(C)c2O)n[nH]1,1.28% (inactive)
17,C/[N+]([O-])=C\c1ccc([N+](=O)[O-])o1,11% (active)
18,Fc1ccccc1Cn1cnc(NC(=S)NCCc2ccccc2)n1,15.6% (active)
19,O=C(CSc1nnc(Cn2cnc3ccccc32)o1)c1ccccc1,-2.99% (inactive)
20,O=C(COC(=O)c1cccc(Br)c1)Nc1cccc2c1C(=O)c1ccccc1C2=O,-0.48% (inactive)
21,N/C(Cc1ccc([N+](=O)[O-])cc1)=N\OC(=O)C1CCCCC1,5.63% (inactive)
22,O=C1c2ccccc2NC(c2ccccn2)N1NS(=O)(=O)c1ccccc1 (stereo unspecified),-5.78% (inactive)
23,CCOC(=O)C1CCN(C(=O)/C=C/c2cc(OC)c(OC)c(OC)c2)CC1,-1.76% (inactive)
24,COC(=O)C(=Nc1ccccc1)/C(C(=O)C(=O)N(C)c1ccccc1)=C(\O)c1ccc(Cl)cc1,12.8% (active)

row,SMILES,inhibition
1,CN(C)/C=C(/C(=O)c1ccc(Cl)cc1)S(=O)(=O)c1ccccc1,-1.53% (inactive)
2,COc1cc(/C=N/NC(=O)c2cc(C)n(-c3ccc(F)cc3)c2C)cc(OC)c1O,3.01% (inactive)
3,Cc1cccc(-n2cc(CN3CCN(C(=O)c4ncn[nH]4)CC3)c(-c3cccc(F)c3)n2)c1,-4.4% (inactive)
4,O=C(COC(=O)c1ccco1)NCc1ccc(Cl)cc1,-3.08% (inactive)
5,COc1ccc(NC(=O)N2CCCC(c3nc(-c4ccc(F)cc4)no3)C2)cc1 (stereo unspecified),1.89% (inactive)
6,COc1ccc(NC(=O)c2sc(N)nc2-c2ccccc2)cc1,3.25% (inactive)
7,Cc1[nH]c2ccccc2c1/C=C(/C#N)C(=O)NC(C)C,-0.57% (inactive)
8,CSCCC(Nc1ccc(S(=O)(=O)N2CCOCC2)cc1[N+](=O)[O-])C(=O)OCC(=O)N(C(C)C)C(C)C (stereo unspecified),-4.18% (inactive)
9,CCOC(=O)CCCNC(=O)COC(=O)c1cc(Br)c(Br)s1,6.54% (inactive)
10,Cc1ccc(NC(=O)CN2CCC(C(N)=O)CC2)cc1[N+](=O)[O-],-7.59% (inactive)
11,CCOC(=O)Cc1csc(NC(=O)CSc2ccc(Br)cc2)n1,5.27% (inactive)
12,Oc1cccc2ccc(/C=C/c3ccc(Br)s3)nc12,0.35% (inactive)
13,CCc1cc(CNC(=O)CC2C(=O)NCCN2CC2CCCCC2)on1 (stereo unspecified),1.73% (inactive)
14,CC(=O)Nc1ccc(S(=O)(=O)N2CCCC2C(=O)O)cc1 (stereo unspecified),18.5% (active)
15,CS(=O)(=O)N(Cc1ccccc1)c1ccc(C(=O)NN=C2CCCCCC2)cc1,-2.77% (inactive)
16,O=C1c2ccccc2C(=O)N1CCC(O)C[N+](=O)[O-] (stereo unspecified),14.4% (active)
17,O=C(N/N=C/c1ccco1)c1ccc(C(=O)N/N=C/c2ccco2)o1,3.83% (inactive)
18,COc1cc(/C=N/n2c(C)n[nH]c2=S)ccc1OCc1ccccc1,5.27% (inactive)
19,COC(=O)c1ccc(/C=N/N2C(C)CCCC2C)cc1 (stereo unspecified),-1.41% (inactive)
20,O=C1Nc2ccc([N+](=O)[O-])cc2C1=Nc1cccc(CO)c1,-7.75% (inactive)
21,CC(C)(C)N(CC#CCC(O)(c1ccccc1)C1CCCC1)CCO (stereo unspecified),-1.31% (inactive)
22,COC(=O)c1cc(NC(=O)c2nn(C)c(=O)c3ccccc23)cc(C(=O)OC)c1,-0.04% (inactive)
23,CCCC(=O)Nc1cccc(NC(=S)NC(=O)C(C)Oc2ccc(Cl)cc2Cl)c1 (stereo unspecified),-6.26% (inactive)
24,Cc1ccc(S(=O)(=O)N2CCOCC2)cc1NC(=O)CSc1nnc(N)s1,-3.38% (inactive)
